From PubChem BioAssay (NCI)
Values joined by “and” are separate entries in the source; they are usually repeats but may differ in a detail not shown here. Identical values can stand only once. This is part of a sample that, as a whole, favours compounds with a hit. Of some 83,000 tested, about 20% had one in any assay.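 A percent growth of 40 corresponds to 60% growth inhibition; 0 means no net growth; -100 means all cells died. Active threshold: below 10.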 Values without a mark were called inactive. Active and inactive are the calls of the source.

System: OVCAR-8 ovarian
Assay: NCI-60 one-dose screen, 48 h (100 = growth as untreated, 0 = no growth, -100 = all killed)
Settings: 10 µM unless noted
Experimental: Growth inhibition of the OVCAR-8 human tumor cell line is measured as a screen for anti-cancer activity. Cells are grown in 96 well plates and exposed to the test compound for 48 hours. Compounds are tested at a single concentration, which is 10^-5 M for most compounds. The reported endpoint is percent growth (GI% or GIPRCNT), where numbers from 0 - 100% represent growth inhibition, and numbers from -100% - 0 represent cell death. For example, a value of 40 represents 60% growth inhibition. A value of 0 means no net growth occurred over the course of the experiment. A value of -40 indicates 40% of cells at the beginning of the experiment died by the end of the experiment. A value of -100 means all cells are dead at the end of the experiment.
NCI-60 Human Tumor Cell Lines Screen was performed using the standard one-dose NCI protocol, which is described in more detail at https://dtp.cancer.gov/discovery_development/nci-60/default.htm.
Compounds with GIPRCNT values below 10 were considered active. Activity score was based on GIPRCNT using the following formula: […]
Score is 0 for GIPRCNT values of 100 or above, 50 for GIPRCNT values of 0, and 100 for GIPRCNT values of -100.

SMILES	growth
O=c1c2ccccc2nc(-c2ccccc2Cl)n1-c1nnc(C(F)(F)F)s1	32.7%
CC[C@H](C)[C@H](NC(=O)C12CC(NC)(C1)C2)C(=O)N(C)[C@H](C[C@@H](OC(C)=O)c1nc(C(=O)N[C@@H](Cc2ccccc2)C[C@H](C)C(=O)OC)cs1)C(C)C	17.5%
COc1cc(C=C2C(=O)NC(=O)NC2=O)ccc1O	93.7%
C#COc1cccc(Nc2ncnc3cc(NC(=O)CF)ccc23)c1	42.5% [6.25 µM]
C/C=C(/C)C(=O)O[C@H]1CC[C@@]2(C)[C@@H]3CC[C@H]4[C@]5(O)C[C@H](O)[C@@]6(O)[C@@H](CN7C[C@@H](C)CC[C@H]7[C@@]6(C)O)[C@]5(O)C[C@@]42O[C@@]13O	91.9%
Nc1c(Cl)c(Cl)nc(C(=O)O)c1Cl	94.2%
Cn1cc(-c2csc(-c3cn(CCCCN4CCOCC4)c4ccc(F)cc34)n2)c2cccnc21	81.3%
CSc1cc(/C=C(\C)[C@@H]2C[C@@H]3O[C@]3(C)CCC[C@H](C)[C@H](O)[C@@H](C)C(=O)C(C)(C)[C@@H](O)CC(=O)O2)n(CCNC(=O)OC(C)(C)C)n1	55.5%
Cc1c(C)c(N)c(C)c(C)c1N	83.8%
CN(C)c1ccc([N+](=O)[O-])c([N+](=O)[O-])c1	104% and 96.3%
O=C(NC1=NCC[Se]1)c1ccccc1O	47.4%
O=[N+]([O-])c1ccc(OCc2ccc(S(=O)(=O)F)c(Cl)c2)c(Cl)c1	105%
CNC(=O)O/N=C(\SC)C(=O)N(C)C	97.7%
S=P(SP(=S)(c1ccccc1)c1ccccc1)(c1ccccc1)c1ccccc1	104%
Cc1ccc(NC2=N[C@]34CC(=O)CC[C@]3(C)[C@H]3CC[C@]5(C)C(=O)CC[C@H]5[C@@H]3C[C@@H]4S2)c(C)c1	31.7%
CC[C@H](C)[C@H]1O[C@]2(C=C[C@@H]1C)C[C@@H]1C[C@@H](C/C=C(\C)[C@@H](O[C@H]3C[C@H](OC)[C@@H](O[C@H]4C[C@H](OC)[C@@H](NC)[C@H](C)O4)[C@H](C)O3)[C@@H](C)/C=C/C=C3\CO[C@@H]4[C@H](O)C(C)=C[C@@H](C(=O)O1)[C@]34O)O2	10.7%
CC1(C)S[C@H]2CC[C@H]3OC(=O)[C@@H]1N23	102%
CC1=C(C)C(=O)O[C@@H]([C@](C)(O)[C@]2(O)CC[C@@]3(O)[C@@H]4C[C@H]5O[C@]56CC=CC(=O)[C@]6(C)[C@H]4CC[C@]23C)C1	-7.94% (active)
CC[C@H](C)[C@H](NC(=O)[C@H]1CCCCN1C)C(=O)N(C)[C@H](C[C@@H](OC(C)=O)c1nc(C(=O)N[C@@H](Cc2ccccc2)C[C@H](C)C(=O)O)cs1)C(C)C	21%
ClC1OC(Cl)(Cl)C(Cl)(Cl)OC1(Cl)Cl (stereo not given)	101%

SMILES	growth
Oc1ccc(O)c(Cl)c1	90.4% and 102%
CC1(C)C=Cc2c(ccc3c2[N+]([O-])=C2C3=C[C@@]34NC(=O)[C@]5(CCCN5C3=O)C[C@@H]4C2(C)C)O1	42.7%
C[C@]12CCc3nc(-c4ccc(O)c(O)c4)sc3C1=CC[C@@H]1[C@@H]2CC[C@]2(C)C(=O)CC[C@@H]12	29.9%
N[C@@H](CCC(=O)CCl)C(=O)O	108% [20 µM]
C(=NC1CCCCC1)=NC1CCCCC1	124% and 77.4%
CCN(CC)CCn1c(=O)n(C)c2ccccc21	101%
Oc1ccccc1C=NCCN=Cc1ccccc1O	110%
CC/C(=C(\c1ccc(OCCN2CCOCC2)cc1)c1ccc(OC(=O)Cc2ccccc2)cc1)c1ccc(Cl)cc1	107%
CCC(=O)C(CC(C)[N+](C)(C)C)(c1ccccc1)c1ccccc1 (stereo not given)	99.8%
Cc1cc(C(C)(C)C)ccc1O	102%
C/C(=N/OC(=O)N(C)C)c1ccc(Cl)c(Cl)c1	104%
CC(C)c1cccc(C(C)C)c1O	102%
Cc1cc(NC(=O)NCCCOc2ccc(N3C(N)=NC(N)=NC3(C)C)cc2Cl)ccc1S(=O)(=O)F	31.7%
O=C(Cc1ccccc1)c1ccccc1	108%
C[C@]12CC[C@H]3[C@@H](C[C@@H]4SC(Nc5ccccc5)=N[C@@]45C/C(=N/O)CC[C@]35C)[C@@H]1CCC2=O	46.7%
O=C1CCCCC1CN1CCCCC1 (stereo not given)	110%
COc1ccn(C)c(=O)c1C#N	96.3%
CCOP(=O)(NC)OCC	115%
O=CC1(c2ccccc2)CCN(Cc2ccccc2)CC1	105%
CO[C@@H]([CH2][Hg][O]C(=O)c1ccccc1)[C@@H]([CH2][Hg][O]C(=O)c1ccccc1)OC	83.8%
